# In PubChem BioAssay AID1259389 (Center for Chemical Genomics, University of Michigan, 2018):
# About 620 (0.62%) of roughly 100,000 compounds were called active. Only a selection was taken, and actives are over-represented in it overall. A number with no mark means an inactive call. The calls were made as follows: active = z-score of 3 or more in at least 2 runs; inactive = the rest.
# Assay: TAR RNA-Tat peptide displacers, HIV-1, primary screen, biochemical, FRET, FAM/TAMRA-labeled Tat (AID 1259389)
# Conditions: HIV-1 TAR RNA, Tat peptide displacement FRET; hits give high values
row,Structure (SMILES),z-score
1,CN1CCN(C(=O)Cn2ncn3cccc3c2=O)CC1,1.42
2,CCOc1cccc2c1N[C@@H](c1ccc(C(=O)O)cc1)[C@H]1CC=C[C@@H]21,21.4 (active)
3,O=C1c2ccccc2C(Nc2ccc(F)cc2F)N1c1ccccn1 (stereo not given),2.34
4,NC(=O)Cn1c(=O)n(Cc2ccc(Cl)cc2)c(=O)c2cccnc21,-0.39
5,Cc1[nH]c2ccccc2c1C(=O)CN1CCN(C)CC1,1.46
6,Cc1cccc(Nc2nc(-c3ccccc3)cs2)n1,1.14
7,COc1cccc(OCc2cc(=O)n3nc(C)sc3n2)c1,-0.36
8,Cc1noc2ncnc(N3CCCC(C(=O)Nc4ccccn4)C3)c12 (stereo not given),0.85
9,CSc1cccc(NC(=O)N2c3ccccc3NC3=C(C(=O)CCC3)C2c2ccco2)c1 (stereo not given),0.6
10,CN1C(=O)C[C@H](C(=O)O)C1c1cccnc1 (stereo not given in full),1.8
11,Cc1ccc(C2Nc3cccc4cccc(c34)N2)cc1,6.71 (active)
12,O=c1[nH]c(-c2cccc(Cl)c2)nc2c1Cc1cc(F)ccc1O2,1.31
13,CCOc1ccc(C2CC(=O)N3CN(c4ccc(OC)cc4OC)CSC3=C2C#N)cc1OC (stereo not given),-4.55
14,CSc1cccc(NC(=O)CSc2nnc(C)n3c2cc2oc(C)cc23)c1,0.7
15,C[C@@H]1O[C@@H](OC[C@H]2O[C@@H](Oc3cc(O)c4c(c3)O[C@H](c3ccc(O)c(O)c3)CC4=O)[C@H](O)[C@@H](O)[C@@H]2O)[C@H](O)[C@H](O)[C@H]1O,3.52 (active)
16,O=C(CSc1nnc(-c2cccnc2)n1-c1ccccc1)c1ccc(F)cc1,1.26
17,O=S(=O)(c1ccc(C2Nc3ccc(Cl)cc3C3C=CCC32)cc1)N1CCOCC1 (stereo not given),-2.45
18,CSc1nnc(-c2nonc2NC(C)=O)n1C,0.81
19,CN1C(C(=O)N2CCCc3ccccc32)=CC(c2ccc3c(c2)OCO3)=NS1(=O)=O,2.14
20,O=C(NCc1ccc2c(c1)OCO2)c1sc2ncccc2c1-n1cccc1,0.34
21,O=C(Nc1ccccc1Br)c1cnn(-c2ccccc2)c1-n1cccc1,1.05
22,Cc1cc(C)cc(NC2c3ncccc3C(=O)N2c2ccccc2)c1 (stereo not given),-1.21

row,Structure (SMILES),z-score
1,C=CCN(Cc1nc(-c2cccc(C)c2)no1)S(=O)(=O)c1ccccc1,1.74
2,O=c1[nH]c(SCc2ccccc2)nnc1-c1ccccc1,-0.2
3,Cc1ccc2cc(-c3noc(CC(C)C)n3)c(=O)[nH]c2c1,-1.58
4,O=C(CSc1ncc(S(=O)(=O)c2ccccc2)c(=O)[nH]1)Nc1cccc(F)c1,-1.01
5,CCN(CC)C(=O)CCc1nc(CN2CCN(S(=O)(=O)c3cccs3)CC2)no1,-6.66
6,CN(C)CCCNc1cc(N2CCN(c3ccccc3F)CC2)c2noc3c2c1C(=O)c1ccccc1-3,5.01 (active)
7,COC(=O)c1ccc(C2C(C(=O)OC3CCCC3)=C(C)NC3=C2C(=O)CCC3)cc1 (stereo not given),2.05
8,C=C(C)COc1ccc2oc(C)c(C(=O)OCC)c2c1,0.55
9,Cn1c(=O)oc2cc(S(=O)(=O)CCC(=O)Nc3cccc(F)c3)ccc21,0.47
10,CCOC(=O)C1CCN(C2C(=O)c3ccccc3N2C(C)=O)CC1 (stereo not given),1.39
11,O=c1c2ccccc2nc2sc(Nc3ccc4c(c3)OCO4)nn12,18.8 (active)
12,CCCCc1nn2c(=O)cc(CSc3n[nH]c(CC(C)C)n3)nc2s1,-1.13
13,C=CCOC(=O)C1=C(C)NC2=C(C(=O)CC(C)(C)C2)C1c1cc2c(cc1Cl)OCO2 (stereo not given),0.26
14,Nc1ccc(-c2cc(=O)n3[nH]cnc3n2)cc1,10.6 (active)
15,Cc1cccc(NC(=O)c2cc3c(s2)-c2ccccc2S(=O)(=O)C3)n1,1.46
16,c1ccc(CSc2nnc(-c3ccco3)c(-c3ccco3)n2)cc1,8.76 (active)
17,Oc1ccc(-c2csc(Nc3cccnc3)n2)cc1,-0.3
18,CC1CCC(NC(=O)C2(C)Cn3c(cc4occc43)C(=O)N2c2ccc(Cl)cc2)CC1 (stereo not given),5.26 (active)
19,CN(C)c1ccc(NC(=O)CSc2nc(-c3ccco3)cc(C(F)(F)F)n2)cc1,0.28
20,CCC(C)NC(=O)Cn1c(=O)n(CC2CCC(C(=O)N3CCCC3)CC2)c(=O)c2sccc21 (stereo not given),0.29
21,CC1CCCCC1NC(=O)C1(C)Cn2c(cc3sccc32)C(=O)N1Cc1ccco1 (stereo not given),2.7
22,Cc1ccc(Nc2nc(NCc3ccco3)nc3c2cnn3C)c(C)c1,3.66 (active)

row,Structure (SMILES),z-score
1,CCCNS(=O)(=O)c1ccc2c(c1)oc(=O)n2CC(=O)OCC,-3.16
2,NC(=O)C1CCN(c2nc3c(S(=O)(=O)c4cccc(Cl)c4)nnn3c3ccsc23)CC1,0.52
3,CSc1cccc(N2CC(c3nc4ccccc4n3CCN3CCOCC3)CC2=O)c1 (stereo not given),1.11
4,C=CCNC(=O)c1sc(=S)n2c1[nH]c(=O)c1ccc(C(=O)OC)cc12,-0.19
5,CCN(c1cccc(C)c1)c1c(-c2ccc(C)c(C)c2)c(=O)c1=O,1.19
6,COc1cccc(C2CC(=O)N3CN(c4ccc(Br)cc4)CSC3=C2C#N)c1 (stereo not given),-2.72
7,Nc1cc(=O)nc(SCc2ccccc2)n1Cc1ccco1,0.7
8,COc1ccc(C2CC(=O)C3=C(C2)Nc2ccccc2NC3c2cccc(Cl)c2)cc1 (stereo not given),-1.58
9,CCOc1ccc2nc(Nc3nc(C)c(CC)c(=O)[nH]3)nc(C)c2c1,2.61
10,Cc1ccn2c(=O)c(C(=O)NCCCOC(C)C)c(O)nc2c1,0.76
11,O=c1c(NC2CCCC2)c(-c2ccc3c(c2)CCCC3)c1=O,-0.58
12,COc1cc(NC(=O)NCC2CCCO2)cc2sc(NS(=O)(=O)c3ccccc3)nc12 (stereo not given),0.36
13,CCSc1ncc(CO)n1Cc1ccc(F)cc1,0.78
14,CC1CCN(S(=O)(=O)c2ccc3[nH]c(=O)ccc3c2)CC1,-0.99
15,Cc1cc(=O)oc2c1c(C)nn2-c1ccc(Cl)cc1,6 (active)
16,O=C(CSc1ccc(-c2ccccn2)nn1)Nc1ccccc1,2.09
17,CCC(C)NC(=O)c1ccc(CN2C(=O)C(C)=C(c3ccc(C)cc3)S2(=O)=O)cc1 (stereo not given),1.92
18,Cc1ccc(S(=O)(=O)Nc2ccc3[nH]c(=O)oc3c2)cc1C,0.9
19,O=C1c2ccc(O)cc2O[C@H](c2cc(O)c(O)c(O)c2)[C@H]1O,9.31 (active)
20,COCCCN1C(=O)c2cc3sccc3n2CC1(C)C(=O)NC1CCCC(C)C1C (stereo not given),2.51
21,Cc1nn(C)c(C)c1CNS(=O)(=O)c1ccc2c(c1)oc(=O)n2C,0.45
22,CCC1CN(C(=O)Nc2ccccc2)c2ccccc2O1 (stereo not given),1.11

row,Structure (SMILES),z-score
1,C#CCSc1nc2c(c(=O)[nH]1)C(c1ccc(OCCCC)cc1)CC(=O)N2 (stereo not given),-0.97
2,CC1CCCCN1CCCNC(=O)c1noc2c1CCc1sccc1-2 (stereo not given),1.13
3,CCOCc1nc(N2CCOCC2)sc1C(=O)NCc1ccco1,1.59
4,Cc1ccc(-c2ncnc3c(C#N)c4ccccn4c23)cc1,2.39
5,NC(=O)Cn1c(=O)n(CCCCC(=O)NCc2ccco2)c(=O)c2ccccc21,-0.85
6,Cn1cc(NC(=O)Nc2cccc(Cl)c2)c2ccccc2c1=O,-0.05
7,COc1cccc(Nc2nc(-c3cc(OC)ccc3OC)no2)c1,1.24
8,O=C(NCc1ccc2c(c1)OCO2)C(=O)c1c[nH]c2ccccc12,-0.39
9,O=C(OCc1cc(=O)n2nc(C3CCCCC3)sc2n1)c1ccccc1,0.63
10,CCN(CC)c1nc2c(S(=O)(=O)c3ccc(Cl)cc3)nnn2c2ccsc12,-1.01
11,CC1Sc2ccc(S(=O)(=O)N(C)c3ccc(Br)cc3)cc2NC1=O (stereo not given),1.17
12,CCCSc1ncc(CO)n1Cc1ccccc1,1.26
13,CCSc1nc2c(c(=O)[nH]1)C(c1ccc(OC)c(Br)c1)CC(=O)N2 (stereo not given),1.43
14,CCOC(=O)c1[nH]c(C)c(C(=O)NC2CCCC(C)C2C)c1C (stereo not given),0.78
15,COc1ccccc1C1OC(c2cc(C3CC3)nc3ccccc23)=NN1C(C)=O (stereo not given),1.12
16,Cc1cc(NS(=O)(=O)c2ccc3[nH]c(=O)ccc3c2)ccc1Br,3.75 (active)
17,O=c1ccc2cc(S(=O)(=O)N3CCN(C4CCCCC4)CC3)ccc2[nH]1,18.9 (active)
18,COc1ccc(-c2nc3ccccc3[nH]2)cc1OC,2.05
19,CC1CCCC(NC(=O)C2(C)Cn3c(cc4occc43)C(=O)N2Cc2ccc3c(c2)OCO3)C1C (stereo not given),6.96 (active)
